The results in this text go back to PubChem BioAssay (NCATS).

Records with an inconclusive call do not appear. The source made the active and inactive calls. Unless noted, calls follow the shape of the dose curve; as a rule, active = well fitted curve in the direction sought with a large enough effect; inconclusive = small, poorly fitted or top-dose-only effect, or another doubt; inactive = no such curve, though single readings can be large; an effect the other way counts as inactive or inconclusive. Where only a bound is given, the exact number is not on record here.

Test [1] in a line: qHTS profiling of the MIPE4 collection as inhibitors of Plasmodium falciparum (3D7) proliferation (AID 743344; call rule not given here;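 also: scaled between DMSO vehicle wells and 0.29 µM artemisinin as full inhibition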). Particulars: P. falciparum 3D7 in erythrocytes, SYBR Green DNA fluorescence, 72 h; at 28.5 µM. The gist of the method:
(§1)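 Parasite DNA was quantified by SYBR Green I fluorescence (ex 485, em 535 nm) after overnight lysis in saponin/Triton buffer at room temperature. Cultures at 0.3% parasitemia and 2.5% hematocrit were first exposed to compound for 72 h at 37 C; signals were normalised to artemisinin (0.29 uM) and vehicle wells.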
Background: qHTS replaces the single test concentration by a dilution series.

Test [2] can be described thus: qHTS profiling of the MIPE4 collection as inhibitors of Plasmodium falciparum (DD2) proliferation (AID 743345; call rule not given here). Particulars: P. falciparum Dd2 in erythrocytes, SYBR Green DNA, 72 h; at 28.5 µM. The method, boiled down:
as §1

The nature of test [3]: qHTS profiling of the MIPE4 collection as inhibitors of Plasmodium falciparum (DD2) proliferation (Rep 2) (AID 743346; call rule not given here). The note with it: P. falciparum Dd2 in erythrocytes, SYBR Green DNA, 72 h; at 28.5 µM. The gist of the method:
as §1

A short description of test [4]: qHTS profiling of the MIPE4 collection as inhibitors of Plasmodium falciparum (HB3) proliferation (AID 743347; call rule not given here;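 also: plate controls were DMSO vehicle wells for no effect and artemisinin wells for full effect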). Particulars: P. falciparum HB3 in erythrocytes, SYBR Green DNA, 72 h; at 28.5 µM. The method, boiled down:
as §1

Test [5] is described as follows: NCATS anti-infectives library activity on HEK293 viability as a counter-qHTS vs the C. elegans viability qHTS (AID 1745854).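 Also: potency is read from the fitted curve at half-maximal effect; HEK293 cells exposed to compounds for 24 hr before the viability read.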 The gist of the method: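 Compound titrations (final up to 41.7 uM) were incubated with HEK293 cells for 24 hr at 37C under 5% CO2. Viable cells were quantified with CellTiter-Glo after 10 min at ambient temperature.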
A short description of test [6]: NCATS anti-infectives library activity on the primary C. elegans qHTS viability assay (AID 1745855; calls by dose curve; also: potency is read from the fitted curve at half-maximal effect). The method, boiled down: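 Titration-based screen in worms: eggs hatched overnight in M9, L1 larvae fed TOP10 capsules in S medium with compound, incubated 21 °C for 7 days; fluorescent objects gated by size and intensity at days 0, 3 and 7.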
Test [7] concerns the target Glutathione peroxidase 1 (Homo sapiens) (UniProt P07203). Put plainly: Primary qHTS Assay for Inhibitors of Recombinant Selenoprotein Glutathione Peroxidase 1 (GPX1) (AID 1845191). Also: nearly all actives have a fitted effect of over 65% in size. The gist of the method:
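GPX1 10 nM, GR 100 nM, GSH 1 mM, NADPH 0.5 mM, CHP 0.5 mM (final). 30-min cpd preincubation, RT. Ex340/Em450 read t=0, t=15 min.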

Test [8] addresses Phospholipid hydroperoxide glutathione peroxidase GPX4 (Homo sapiens) (UniProt P36969). Put plainly: Primary qHTS Assay for Inhibitors of Recombinant Selenoprotein Glutathione Peroxidase 4 (GPX4) (AID 1845192). Also: % is scaled to controls: 0 for no effect and ±100 for the full control effect; nearly all actives have a fitted effect of over 65% in size. The method, boiled down:
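qHTS, GR-coupled: GPX4 200 nM + cpd 30 min RT → GSH 1 mM, NADPH 0.5 mM, GR 100 nM → CHP 0.5 mM start; fluor 340/450 at t0 and t15 min; no-enzyme wells as control.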

Test [9] concerns the target Lysosomal acid glucosylceramidase (Homo sapiens) (UniProt P04062). The test can be described thus: Glucocerebrosidase-p2 (AID 348; in the data active = potency below about 10 µM; also: potency is read from the fitted curve at half-maximal effect). The note with it: purified GBA, blue fluorogenic substrate, 40 min. The gist of the method: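 Normal human glucocerebrosidase (0.2 nM) with blue fluorogenic substrate (80 uM final) in citrate/phosphate pH 5.9 with 10mM sodium taurocholate, 0.01% tween-20; 40 min RT, NaOH/glycine stop; fluorescence Ex 365/Em 440; AC50 from a titration from 0.6 nM upwards.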

Test [10] addresses Cytochrome P450 1A2 (Homo sapiens) (UniProt P05177). The test can be described thus: p450-cyp1a2 (AID 410; calls by dose curve; also: potency is read from the fitted curve at half-maximal effect). The method, boiled down:
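Read-out is luminescence from luciferin produced by CYP1A2 demethylation of Luciferin-ME (100uM, at Km). Detection reagent stopped the 60 min NADPH-dependent reaction; signals were normalized to 57 uM furafylline.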

Test [11] in a line: NFAT Signaling Pathway (AID 444; active = well fitted curve in either direction with a large enough effect, not every such curve was filed as active;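 also: carbachol stimulus at about its EC50 of 1 µM final; % is scaled to controls: 0 for no effect and ±100 for the full control effect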). Particulars: Jurkat NFAT-bla M1, carbachol, beta-lactamase ratio, 5 h; at 7.69 µM (top of the series) unless noted. The method, boiled down: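 Jurkat cells carrying an NFAT-driven β-lactamase reporter and co-transfected muscarinic M1 receptor were treated with compound plus carbachol (1 uM final, an EC50 level) for 5 h at 37 °C. CCF4 loading followed for 1 h at RT; 460/530 nm ratio gave %activity.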

A short description of test [12]: Stat Signaling Pathway (AID 446; active = well fitted curve in either direction with a large enough effect, not every such curve was filed as active;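 also: ME-180 cervical cancer cells given 40 pM IL-6 alongside compound; SIE-controlled beta-lactamase reporter measured as 460/530 nm FRET emission ratio; % is scaled to controls: 0 for no effect and ±100 for the full control effect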). The gist of the method:
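Normalization used AC90 stimulation (300 pM IL-6) and AC90 inhibition (125 nM pan-JAK inhibitor at 40 pM IL-6). The underlying signal is SIE-driven beta-lactamase in ME-180 cells after 5 h IL-6 exposure with compound.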

The target in test [13] is Glucocorticoid receptor (Homo sapiens) (UniProt P04150). The test can be described thus: GR-GFP Redistribution (AID 450;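 active = compounds whose dose series gives a full or clear partial fitted curve of increased nuclear translocation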; also: potency is read from the fitted curve at half-maximal effect). Particulars: U2OS GR-GFP nuclear translocation, laser cytometry, 2 h.
For test [14] the target is unchanged. Put plainly: GR-EFC Redistribution (AID 451; calls by dose curve; also: potency is read from the fitted curve at half-maximal effect). The note with it: CHO-K1 GR-EFC translocation, beta-gal luminescence, 2 h. The gist of the method:
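CHO-K1 cells stably expressing nuclear-localized β-gal enzyme acceptor and GR fused C-terminally to the enzyme donor fragment; ligand-driven nuclear translocation restores β-gal by complementation. Compounds titrated up to 46 uM final, 2 h at 37 °C; luminescence read.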

Test [15] concerns the target 3',5'-cyclic-AMP phosphodiesterase 4B (Homo sapiens) (UniProt Q07343). The test can be described thus: qHTS Assay for Inhibitors of PDE-IV (AID 607; active = well fitted activation curve with a large enough effect in the main read-out, with a control signal flat, not every such curve was filed as active; also: % of control where 0% means no effect). The gist of the method: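 HEK293 ACTOne cells with CNG channel (1000/well), endogenous PDE4; membrane potential dye, compounds up to 22.9 uM final. Fluorescence Ex 535/Em 590; RO 20-1724 (100 uM final) as reference.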

Test [16] concerns the target Cytochrome P450 3A4 (Homo sapiens) (UniProt P08684). Put plainly: qHTS Assay for Activators of Cytochrome P450 3A4 (AID 885). Also: nearly all actives have a fitted effect of over 65% in size. The gist of the method: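 Human CYP3A4 dealkylates Luciferin-PPXE to luciferin, which luciferase detection converts to light. Substrate was at its KM (25uM), buffer 200mM KPO4, reaction 60 min at RT.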
Test [17] deals with Dual specificity protein kinase CLK4 (Homo sapiens) (UniProt Q9HAZ1). The test can be described thus: qHTS Assay for Inhibitors of CDC-like Kinase 4 (Kinase-Glo Assay) (AID 1770). Also: potency is read from the fitted curve at half-maximal effect; nearly all actives have a fitted effect of over 65% in size. The gist of the method:
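Recombinant human Clk4 (25 nM) phosphorylated RS repeat peptide (100 uM) with 1 uM ATP in Tris pH 7.5/MgCl2/EGTA/DTT/Triton buffer for 4.5 h at room temperature. Residual ATP was quantified by Kinase-Glo luciferase luminescence.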

Test [18] shares this target. The test can be described thus: qHTS Assay for Inhibitors of CDC-like Kinase 4 (ADP-Glo Assay) (AID 1771). Also: potency is read from the fitted curve at half-maximal effect; nearly all actives have a fitted effect of over 70% in size. The method, boiled down:
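In this ADP-Glo format, 1 uM ATP and 100 uM RS peptide served as substrates for 25 nM Clk4 in Mg2+/EGTA/DTT/Triton buffer; reactions ran 1 hr at room temperature before luminescent ADP quantification.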

Test [19] has the same target. Put plainly: qHTS Assay for Inhibitors of CDC-like Kinase 4 (ADP-FP Assay) (AID 1795). Also: % is scaled to controls: 0 for no effect and ±100 for the full control effect; nearly all actives have a fitted effect of over 60% in size. The gist of the method: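 Recombinant human Clk4 (6.25 nM) phosphorylated RS repeat peptide (100 uM) with 1 uM ATP in Tris pH 7.5/MgCl2/EGTA/DTT/Triton buffer for one hour. ADP was quantified by Transcreener competitive fluorescence polarization against an ADP calibration curve.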

The target of test [20] is Ubiquitin carboxyl-terminal hydrolase 1 (Homo sapiens) (UniProt O94782). The test can be described thus: Inhibitors of USP1/UAF1: Pilot qHTS (AID 504865).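 Also: rhodamine fluorescence freed from ubiquitin-rhodamine substrate followed over time; top concentration of the series differs between compounds; % is scaled to controls: 0 for no effect and ±100 for the full control effect; nearly all actives have a fitted effect of over 35% in size.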 The gist of the method: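 USP1/UAF1 complex (1nM) preincubated with compound 15 min at room temperature, then Ub-Rho substrate (150nM final) added. Fluorescence read kinetically at 480/540 nm, 6 reads every 60 seconds. Buffer: 50mM HEPES pH 7.8, 0.5mM EDTA, 0.1 mg/ml BSA, 1mM TCEP, 0.01% Tween-20.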
Sequence of Ubiquitin carboxyl-terminal hydrolase 1 (Homo sapiens) (O94782 whole entry, looked up): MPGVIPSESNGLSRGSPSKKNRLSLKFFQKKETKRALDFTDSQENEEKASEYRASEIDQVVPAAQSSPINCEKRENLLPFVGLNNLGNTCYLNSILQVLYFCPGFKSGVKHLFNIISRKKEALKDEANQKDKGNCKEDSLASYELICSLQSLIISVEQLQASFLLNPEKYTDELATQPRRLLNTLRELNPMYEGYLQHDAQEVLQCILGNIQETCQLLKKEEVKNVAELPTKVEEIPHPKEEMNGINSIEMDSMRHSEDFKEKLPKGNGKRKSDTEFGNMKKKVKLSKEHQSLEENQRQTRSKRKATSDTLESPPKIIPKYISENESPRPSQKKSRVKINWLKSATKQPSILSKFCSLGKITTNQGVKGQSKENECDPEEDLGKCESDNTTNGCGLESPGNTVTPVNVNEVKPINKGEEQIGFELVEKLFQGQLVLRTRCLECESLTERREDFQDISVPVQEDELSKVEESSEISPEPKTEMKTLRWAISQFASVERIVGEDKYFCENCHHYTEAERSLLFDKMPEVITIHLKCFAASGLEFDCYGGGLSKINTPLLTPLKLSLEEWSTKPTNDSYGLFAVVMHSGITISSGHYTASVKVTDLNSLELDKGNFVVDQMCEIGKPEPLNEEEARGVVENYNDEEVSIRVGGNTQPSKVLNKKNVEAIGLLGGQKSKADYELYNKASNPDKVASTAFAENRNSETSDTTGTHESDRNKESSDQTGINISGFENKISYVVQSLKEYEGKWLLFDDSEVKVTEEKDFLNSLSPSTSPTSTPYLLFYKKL

Sequence of Dual specificity protein kinase CLK4 (Homo sapiens) (Q9HAZ1 whole entry, looked up): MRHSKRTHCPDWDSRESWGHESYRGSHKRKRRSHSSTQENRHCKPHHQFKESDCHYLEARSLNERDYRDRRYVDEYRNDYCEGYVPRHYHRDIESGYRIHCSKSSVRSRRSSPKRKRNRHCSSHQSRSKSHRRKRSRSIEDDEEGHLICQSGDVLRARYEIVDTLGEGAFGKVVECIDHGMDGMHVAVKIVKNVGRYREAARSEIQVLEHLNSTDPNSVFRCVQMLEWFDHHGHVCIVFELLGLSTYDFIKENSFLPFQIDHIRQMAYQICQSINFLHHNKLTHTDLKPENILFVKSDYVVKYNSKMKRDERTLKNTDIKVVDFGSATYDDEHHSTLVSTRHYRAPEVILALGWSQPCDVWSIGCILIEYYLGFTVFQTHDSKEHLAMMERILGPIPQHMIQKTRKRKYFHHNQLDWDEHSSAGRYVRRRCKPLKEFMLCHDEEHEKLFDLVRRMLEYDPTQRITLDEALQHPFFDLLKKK
Sequence of Glucocorticoid receptor (Homo sapiens) (P04150 whole entry, looked up): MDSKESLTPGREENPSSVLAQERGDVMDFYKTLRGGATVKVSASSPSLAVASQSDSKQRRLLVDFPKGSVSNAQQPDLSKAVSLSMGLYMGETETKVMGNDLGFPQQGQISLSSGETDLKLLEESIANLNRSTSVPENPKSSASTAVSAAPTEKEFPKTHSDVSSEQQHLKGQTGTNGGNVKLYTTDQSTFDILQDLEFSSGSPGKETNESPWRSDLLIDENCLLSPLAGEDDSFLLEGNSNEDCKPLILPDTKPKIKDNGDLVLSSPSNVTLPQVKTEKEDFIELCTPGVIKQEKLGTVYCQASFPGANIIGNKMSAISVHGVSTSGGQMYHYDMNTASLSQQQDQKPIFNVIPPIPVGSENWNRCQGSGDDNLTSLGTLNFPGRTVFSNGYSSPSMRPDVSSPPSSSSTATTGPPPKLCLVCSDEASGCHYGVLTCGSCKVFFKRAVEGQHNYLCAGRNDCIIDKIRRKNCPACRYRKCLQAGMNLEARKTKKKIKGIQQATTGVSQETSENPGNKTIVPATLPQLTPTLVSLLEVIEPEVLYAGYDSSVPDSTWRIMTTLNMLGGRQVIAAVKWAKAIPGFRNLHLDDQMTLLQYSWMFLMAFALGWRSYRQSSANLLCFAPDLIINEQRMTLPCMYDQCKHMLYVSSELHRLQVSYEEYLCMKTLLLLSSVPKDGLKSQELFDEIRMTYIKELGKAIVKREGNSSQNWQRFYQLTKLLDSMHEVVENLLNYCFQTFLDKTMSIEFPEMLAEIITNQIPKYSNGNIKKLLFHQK
Sequence of Cytochrome P450 1A2 (Homo sapiens) (P05177 whole entry, looked up): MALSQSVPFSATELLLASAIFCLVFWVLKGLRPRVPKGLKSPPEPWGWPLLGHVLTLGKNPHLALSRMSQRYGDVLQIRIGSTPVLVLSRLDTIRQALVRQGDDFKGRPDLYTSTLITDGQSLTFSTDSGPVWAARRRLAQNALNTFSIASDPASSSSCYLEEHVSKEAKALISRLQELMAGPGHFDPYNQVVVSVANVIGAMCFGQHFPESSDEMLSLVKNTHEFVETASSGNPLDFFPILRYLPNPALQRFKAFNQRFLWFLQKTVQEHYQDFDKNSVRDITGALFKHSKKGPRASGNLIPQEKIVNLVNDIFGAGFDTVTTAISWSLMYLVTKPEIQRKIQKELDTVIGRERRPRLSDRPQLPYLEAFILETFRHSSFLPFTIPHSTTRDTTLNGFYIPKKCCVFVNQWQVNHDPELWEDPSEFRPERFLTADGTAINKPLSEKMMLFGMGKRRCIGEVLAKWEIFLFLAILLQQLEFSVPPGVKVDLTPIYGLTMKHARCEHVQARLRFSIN
Sequence of Cytochrome P450 3A4 (Homo sapiens) (P08684 whole entry, looked up): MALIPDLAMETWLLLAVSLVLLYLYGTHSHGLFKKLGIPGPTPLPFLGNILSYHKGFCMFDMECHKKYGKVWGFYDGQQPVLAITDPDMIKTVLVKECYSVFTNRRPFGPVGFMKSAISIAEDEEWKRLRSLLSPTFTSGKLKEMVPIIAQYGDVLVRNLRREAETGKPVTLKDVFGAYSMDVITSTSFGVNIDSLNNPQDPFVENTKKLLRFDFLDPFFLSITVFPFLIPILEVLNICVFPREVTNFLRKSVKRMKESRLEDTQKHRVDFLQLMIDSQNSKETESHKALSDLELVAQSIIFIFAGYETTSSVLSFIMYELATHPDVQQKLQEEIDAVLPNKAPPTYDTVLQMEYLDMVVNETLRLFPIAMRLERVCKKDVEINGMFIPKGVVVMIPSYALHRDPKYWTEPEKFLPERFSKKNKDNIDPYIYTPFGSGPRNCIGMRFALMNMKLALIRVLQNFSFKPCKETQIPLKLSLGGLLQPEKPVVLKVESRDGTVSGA
Sequence of Phospholipid hydroperoxide glutathione peroxidase GPX4 (Homo sapiens) (P36969 whole entry, looked up): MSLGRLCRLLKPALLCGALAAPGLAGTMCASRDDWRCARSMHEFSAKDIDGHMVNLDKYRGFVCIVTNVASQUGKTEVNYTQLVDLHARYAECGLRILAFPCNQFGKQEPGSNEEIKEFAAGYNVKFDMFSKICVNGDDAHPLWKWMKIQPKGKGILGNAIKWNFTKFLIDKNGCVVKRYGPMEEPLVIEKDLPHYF
Sequence of Glutathione peroxidase 1 (Homo sapiens) (P07203 whole entry, looked up): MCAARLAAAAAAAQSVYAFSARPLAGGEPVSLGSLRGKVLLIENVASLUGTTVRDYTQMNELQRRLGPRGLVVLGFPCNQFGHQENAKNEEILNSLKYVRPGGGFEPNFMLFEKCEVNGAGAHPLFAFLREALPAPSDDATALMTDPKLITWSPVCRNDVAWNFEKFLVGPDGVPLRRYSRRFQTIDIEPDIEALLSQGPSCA
Sequence of Lysosomal acid glucosylceramidase (Homo sapiens) (P04062 whole entry, looked up): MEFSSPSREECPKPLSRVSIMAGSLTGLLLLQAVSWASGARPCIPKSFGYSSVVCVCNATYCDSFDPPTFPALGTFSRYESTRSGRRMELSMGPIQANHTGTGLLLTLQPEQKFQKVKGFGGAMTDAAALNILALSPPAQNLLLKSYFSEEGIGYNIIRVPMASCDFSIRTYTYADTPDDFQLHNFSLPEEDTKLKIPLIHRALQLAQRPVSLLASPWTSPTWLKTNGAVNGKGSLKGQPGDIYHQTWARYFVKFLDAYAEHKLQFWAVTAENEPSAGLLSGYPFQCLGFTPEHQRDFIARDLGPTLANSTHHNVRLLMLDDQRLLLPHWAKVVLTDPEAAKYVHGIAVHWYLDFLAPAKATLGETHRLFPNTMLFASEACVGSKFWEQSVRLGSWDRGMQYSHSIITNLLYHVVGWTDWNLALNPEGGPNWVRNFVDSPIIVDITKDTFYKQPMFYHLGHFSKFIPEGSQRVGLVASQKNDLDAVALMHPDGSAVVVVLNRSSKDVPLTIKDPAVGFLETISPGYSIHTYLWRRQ
Sequence of 3',5'-cyclic-AMP phosphodiesterase 4B (Homo sapiens) (Q07343 whole entry, looked up): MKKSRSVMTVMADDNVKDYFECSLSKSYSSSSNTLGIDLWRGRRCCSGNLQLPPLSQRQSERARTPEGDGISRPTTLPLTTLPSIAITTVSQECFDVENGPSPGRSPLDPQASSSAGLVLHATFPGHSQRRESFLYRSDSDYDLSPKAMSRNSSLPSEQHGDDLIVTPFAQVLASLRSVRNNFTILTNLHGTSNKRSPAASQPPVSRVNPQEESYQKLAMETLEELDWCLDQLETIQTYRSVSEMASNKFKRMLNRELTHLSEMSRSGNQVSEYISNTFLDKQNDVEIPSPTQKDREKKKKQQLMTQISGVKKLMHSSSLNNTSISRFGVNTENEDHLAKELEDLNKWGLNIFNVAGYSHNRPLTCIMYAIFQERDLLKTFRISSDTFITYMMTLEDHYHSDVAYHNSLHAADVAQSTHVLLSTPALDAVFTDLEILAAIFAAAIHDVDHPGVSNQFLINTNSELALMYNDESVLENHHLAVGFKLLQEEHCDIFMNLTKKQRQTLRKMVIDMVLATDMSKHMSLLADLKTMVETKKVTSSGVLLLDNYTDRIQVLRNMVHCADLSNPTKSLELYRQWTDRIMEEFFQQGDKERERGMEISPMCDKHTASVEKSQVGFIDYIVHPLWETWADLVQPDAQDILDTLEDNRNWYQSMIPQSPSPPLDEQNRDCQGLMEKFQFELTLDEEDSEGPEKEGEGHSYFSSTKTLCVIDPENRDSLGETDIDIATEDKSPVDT

`CCCCCCCCCCCCCCCCn1cc[n+](Cc2ccccc2)c1C` gave a parasite growth, % of DMSO control in [1] of 5.58%. Further, the parasite growth remaining, % of DMSO control (lower = more inhibition) in test [2] stood at 6.21%. This molecule returned a parasite growth, % of control (lower = inhibition) in [3] of 8.98%. The same molecule registered a growth, % of control in test [4] of 5.99%. Further, in test [5], the Potency is 11.2 µM (active).

Regarding `Cc1cc(/C=C/C#N)cc(C)c1Nc1ccnc(Nc2ccc(C#N)cc2)n1`, in [6], the Potency is 16.3 µM (active). The Potency result in test [7] and in test [8] was “inactive” each time.

Turning to `Cc1cnc(CNc2ncnc3ccc(-c4ccc(N(C)C)cc4)cc23)cn1`, the Potency in test [9] was > 11.4 µM (inactive); in test [10], 1 µM (active); in [13] it was > 46 µM (inactive); in [14] it was > 46 µM (inactive); in test [17], 8.91 µM (active); in test [18] it was 11.2 µM (active). For the same molecule, the activity change, negative = inhibition in test [11] is 5.72% (inactive). In addition, the molecule was classed as inactive in test [12] and in [16]. The Potency entry in [15], in test [19] and in [20] was “inactive” in each case.
